Shown are actives, neighbours in structure and some others; about 2.4% of the full set was active somewhere.
miR-122 sensor = miR-122 inhibition in Huh7 cells; Huh7 miR-122 Renilla luciferase sensor, 48 h; neutral wells = 0, positive control = 100; activation (reporter increase), % at 12.5 µM; actives 0.3% (n = 340,000); AID 602342;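 active means mean replicate activation score at least 90 and every replicate individually at or above 90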;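 further: higher luciferase means less miR-122 activity so hits act as miR-122 inhibitors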
INS-1E GSIS act = GLuc luminescence reporter in INS-1E cells, primary screen for activators of glucose-dependent secretion of insulin. INS-1E GLuc reporter insulin secretion, 2-3 h. activation, % at 16.6 µM. actives 0.61% (n = 370,000). AID 743287;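 active means lowest replicate activation of at least 40%, so every replicate reaches that level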;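 further: 0% = median of neutral control wells and 100% = median of IBMX positive control wells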
NSD2 inh = NSD2 (human) methyltransferase inhibition. O96028. NSD2 peptide methylation, AlphaScreen, 120 min. inhibition, % at 12.5 µM. actives 0.54% (n = 310,000). AID 743445
MITF TRPM1 HTS = activators of MITF-driven TRPM1 promoter activity in SK-MEL-5 cells; AID 588334; SK-MEL-5 TRPM1-promoter luciferase, 24 h; % of positive control, neutral wells = 0; activation, % at 12.5 µM; actives 0.75% (n = 300,000);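 active means mean activation of at least 80% with every replicate also reaching 80%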;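 further: 0% = neutral control wells and 100% = parthenolide positive control wells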
DYRK1A inh = Dyrk1A (rat) kinase inhibition. actives 0.43% (n = 310,000). ADP-Glo luminescence, NFATc1 peptide. Q63470. inhibition, % at 12.5 µM;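 further: plate controls were vehicle with enzyme for no effect and no enzyme for full effect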
Wnt act = Wnt/beta-catenin pathway activation | Wnt/beta-catenin reporter cell assay, activator, plate reader | activation, % at 9.35 µM | actives 1.2% (n = 300,000) | AID 743398; in the data active means activation above about 30%, passing the limit was not always enough;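 further: 0% = neutral control wells and 100% = positive control wells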
Numbers without * were called inactive; x = not tested or not shown; [ ] = remark or other dose. Unless noted, no stated cut-off is given here; in the data, active means inhibition above about 50%; inactive means the rest.

SMILES	miR-122 sensor	INS-1E GSIS act	NSD2 inh	MITF TRPM1 HTS	DYRK1A inh	Wnt act
Nc1nc(N)c(N=O)c(Nc2cccc(Cl)c2)n1	x	41*	3	x	x	1
Clc1ccccc1Nc1nc(-c2cccnc2)cs1	13	25	0	66	1	55*
C/C(=N/N=C/c1ccccc1O)c1ccccc1O	-3	4	-6	56	-8	44*
Nc1nonc1C(=O)N/N=C/c1ccc(Br)o1	x	8	-2	x	1	-1
C[C@@H]1CN([C@H](C)CO)C(=O)c2cc(N(C)C)ccc2O[C@H]1CN(C)Cc1ccc(C(=O)Nc2ccccc2N)cc1	112*[16.7 µM]	21	x	x	x	x
COc1cc(OC)c2c(-c3ccccc3)cc(=O)oc2c1	-2	9	x	x	12	0
CCOc1cc(/C=C/c2ccc3cccc([N+](=O)[O-])c3n2)cc(Cl)c1O	113*	-4	-2	-4	-4	x
COc1ccc(-c2nc3ccccc3s2)cc1O	14	x	0	-44	-4	-23
COc1cc(CN2CC3(CCN(C)CC3)c3c([nH]c4cc(OC)ccc34)[C@@H]2CO)cc(OC)c1	x	0	x	x	x	x
Cc1ccc(C(=O)NN=CC(=O)c2ccccc2)c(C)c1	x	5	-2	61	2	34*
COC(=O)C1=C(N)Oc2c(oc(CO)cc2=O)C1c1ccc(F)cc1 (stereo not drawn)	-9	-4	12	x	x	40*
O=C(CN(C1CCCCC1)S(=O)(=O)c1ccccc1)NCc1cccnc1	x	x	-2	-4	7	x
COCCN(CC(=O)NC1CCCCC1)C(=O)/C=C/C(=O)c1ccc(OC)cc1O	x	49*	4	-94	7	0
COC(=O)C[C@@H]1CC[C@H]2[C@@H](COC[C@@H](O)CN2C(=O)Nc2cccc(F)c2)O1	5[16.7 µM]	-3	x	x	x	x
CCCNC(=O)C[C@H]1C[C@@H]2c3cc(NS(=O)(=O)c4ccc(F)cc4)ccc3O[C@@H]2[C@@H](CO)O1	3[16.7 µM]	-2	x	x	x	x
COc1ccc(-c2nnc(N(C)C(=O)c3ccco3)s2)cc1OC	x	3	0	29	-1	0
Cc1ccc(CN2C(=O)C(C)(C)Oc3ccc(C(=O)N4CCCCC4)cc32)cc1	318*	x	4	5	-11	-1
CC(C)NC(=O)Nc1ccc2c(c1)C(=O)N([C@H](C)CO)C[C@H](C)[C@H](CN(C)C(=O)c1ccccc1)OCCCC[C@H](C)O2	2[16.7 µM]	-7	x	x	x	x
Nc1ccc(-c2nc3ccc([N+](=O)[O-])cc3[nH]2)cc1	x	-9	0	10	11	59*
Clc1ccc(CSc2ccc(-c3ccco3)nn2)cc1	x	x	-3	65	x	13
Cc1ccc(CN(C)C(=O)c2ccc(S(=O)(=O)N3CCCCCC3)cc2)o1	5	-26	1	13	-6	36*
CC(/C=C/c1ccc2c(c1)OCO2)=N\NC(=O)c1cccc([N+](=O)[O-])c1	7	-2	8	-4	-5	0
COCc1cc(=O)[nH]c2cc(NC(=O)C3CC3)c(C)cc12	-3	x	1	-17	-5	50*
COC(=O)C1=C(C)Nc2nc3ccccc3n2C1c1cc(OC)c(OC)c(OC)c1 (stereo not drawn)	0	-5	3	x	x	44*
COc1cccc(S(=O)(=O)Nc2ccc(C(O)(C(F)(F)F)C(F)(F)F)cc2)c1	129*	-25	x	x	x	-2
SMILES	miR-122 sensor	INS-1E GSIS act	NSD2 inh	MITF TRPM1 HTS	DYRK1A inh	Wnt act
C[C@@H]1CN([C@H](C)CO)C(=O)c2cc(NC(=O)Cc3ccccc3)ccc2O[C@@H](C)CCCCO[C@H]1CN(C)Cc1ccncc1	-2[16.7 µM]	-7	x	x	x	x
C/C(=N/O)c1no[n+]([O-])c1/C(C)=N\O	-2	16	-1	x	1	38*
COc1cc(SC)ccc1C(=O)Nc1ccccn1	-4	33	3	15	31	1
COc1cc2[nH]c(-c3ccc(C)cc3)cc(=O)c2cc1OC	2	57*	x	46	2	5
COc1cc(/C=C(\C#N)C(=O)Nc2cccc(C(=O)O)c2)ccc1OCc1ccc(C)cc1	-2	-22	1	91*	-12	25
Fc1ccc(CSc2nc3ccccc3[nH]2)cc1	-7	x	-3	104*	2	x
CN1C(=O)c2cc(NC(=O)C3CCCCC3)ccc2OC[C@@H]2O[C@@H](CC(=O)NC3CCCC3)CC[C@@H]21	32[16.7 µM]	-15	x	x	x	x
COc1ccc(OC)c(S(=O)(=O)Nc2cc(OC)c(Cl)cc2OC)c1	67	-2	-2	3	7	x
COCc1[nH][nH]c(=O)c1C=Nc1ccccc1	1	x	0	-9	-14	1
O=C(Nc1ccc(Nc2ccccc2)cc1)Nc1ccccc1Cl	0	0	-2	102*	1	24
CCCNC(=O)NC[C@@H]1[C@H](c2ccc(C3=CCCC3)cc2)[C@H](CO)N1C(=O)CC	36[16.7 µM]	8	x	x	x	x
CCS(=O)(=O)N1CC2(C1)[C@@H](c1ccccc1)[C@@H](CO)N2CCC(F)(F)F	x	16	x	x	x	x
OCCNCc1ccc(OCc2ccc(Cl)cc2Cl)cc1	-7	20	5	24	3	34*
COC(=O)c1ccc(COC(=O)c2ccc(C)c(S(=O)(=O)N3CCCCC3)c2)cc1	4	7	-1	96*	8	9
CO[C@H]1CC[C@@H]2CCN(C)C(=O)[C@H](C)N(C)C(=O)c3cc(C#N)ccc3OC[C@H]1O2	x	-7	x	x	x	x
Nc1ccc(NC(=O)NC2CCCCC2)cc1	-1	9	2	-8	1	5
Cc1ccc(C2CN(C)C3(C(=O)Nc4ccccc43)C23COc2ccccc2C3=O)cc1 (stereo not drawn)	295*	x	0	x	2	-1
COc1cccc(Sc2ccccc2CN(C)C)c1	-5	10	16	x	2	-1
Cc1ccc(S(=O)(=O)Nc2ccc3c(c2)C(=O)N([C@H](C)CO)C[C@@H](C)[C@H](CN(C)C(=O)NC2CCCCC2)OCCCC[C@H](C)O3)cc1	-1[16.7 µM]	-25	x	x	x	x
COc1ccc(Nc2nc(N)c3ccccc3n2)c(OC)c1	13	46	x	89*	38	22
O=[N+]([O-])c1ccccc1OCc1nc(-c2cccs2)no1	x	-3	x	119*	7	8
C=C1C(=O)[C@]23C[C@H]1CCC2[C@@]1(C)C(C[C@@H]3O)[C@](C)(C(=O)OC)CC[C@@H]1OC(C)=O (stereo partly drawn)	-25	134*	x	x	x	-3
COc1ccc(S(=O)(=O)Nc2ccc3c(c2)C(=O)N([C@H](C)CO)C[C@H](C)[C@H](CN(C)S(=O)(=O)c2c(C)noc2C)OCCCC[C@H](C)O3)cc1	-5[16.7 µM]	-3	x	x	x	x
O=C(COC(=O)c1ccccc1O)Nc1cccnc1Cl	x	14	0	-9	-3	-4

Source: PubChem BioAssay
